# In the library only some 7.9% were active in any assay of this set; here they are far more common.
# HCMV antiviral = human cytomegalovirus inhibition. HFF cells, HCMV-luciferase reporter, 72 h; active compounds read low. AID 1259415. activity change, negative = inhibition, % at 57.5 µM. 410,000 compounds, 4.5% hits; in the data active = activity change below about -60%; inconclusive = no clear call, values can overlap the other calls; inactive = above about -39%
#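 Human foreskin fibroblasts infected with luciferase-reporter HCMV at MOI 1 PFU/cell, compounds at two doses. Luciferase measured 72 h post infection; normalized to buffer-only basal and Salinomycin (10uM) controls.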
# Marburg entry inh = Marburg virus entry inhibition; AID 540276; Potency, µM (titrated, usually from 37.8 µM), without a hit: top-dose activity change, negative = inhibition, hits mostly inhibitors; 300,000 compounds, 1.8% hits; Marburg virus pseudotyped entry inhibition, cell reporter; calls by dose curve; tested in HEK293 cells; note: potency is the fitted concentration of half-maximal effect
# HCV inhibitor = inhibitors of hepatitis C virus infection. AID 651820. Huh7.5.1 HCVcc-Cre infection, luciferase reporter, 44 h. 340,000 compounds, 3.4% hits. Potency, µM (top dose mostly 41.8 µM), without a hit: at the highest dose activity change, negative = inhibition, hits mostly inhibitors; active = well fitted inhibition curve with a large enough effect; inconclusive = small, poorly fitted or top-dose-only effect, or another doubt; inactive = no such curve, though single readings can be large or run the other way; note: potency is the fitted concentration of half-maximal effect
#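 After 44 h co-culture of compound, cells and HCVcc-Cre (~0.5 moi), substrate is added for 15 min at room temperature and luciferase measured over 15 sec. Cells were seeded at 1,000/well and pre-cultured 4 h.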
# FMDV inh = antivirals against foot and mouth disease virus | FMDV antiviral cell-based qHTS | Potency, µM (top dose mostly 57.9 µM), for the others: top-dose activity change, negative = inhibition, actives largely listed as inhibitors | 410,000 compounds, 1.2% hits | AID 1159524; calls by dose curve; tested in HEK293T cells; note: read-out not given here; potency is the fitted concentration of half-maximal effect; nearly all actives have a fitted effect of over 45% in size
# LASV entry inh = blocks Lassa virus binding to or entry into cells. 300,000 compounds, 1.2% hits. Potency, µM (series often up to 37.9 µM), for inactives: at the highest dose activity change, negative = inhibition, usual class: inhibitors. Lassa virus pseudotype entry inhibition, cell reporter. AID 540256; calls by dose curve; tested in HEK293 cells; note: potency is the fitted concentration of half-maximal effect; nearly all actives have a fitted effect of over 50% in size
# Starred values were filed as active, the others as inactive; u = inconclusive; x = not tested or not shown; + = active, no number; [ ] = dose if it differs, or a comment. % is set by controls: 0 for no effect and ±100 for the full control effect.
SMILES,HCMV antiviral,Marburg entry inh,HCV inhibitor,FMDV inh,LASV entry inh
CCc1ccccc1NC(=O)CN1C(=O)CCn2nc(-c3cccn3C)cc21,6,x,x,-13%,10%[46.1 µM]
COc1ccc(OC)c(-c2cc(C(=O)Nc3ccccc3C(N)=O)c3ccccc3n2)c1,10,x,10µM*,u,x
Cc1ccc(CNC(=O)c2ccc(N3CCc4ccccc43)c([N+](=O)[O-])c2)cc1,u,u,6.3µM*,6%,u
OC(COc1ccc(OCC(O)CN2CCCCCC2)cc1)CN1CCCCCC1 (stereo unspecified),x,11µM*,7.1µM*,-19%,u
CCOC(=O)c1cc(S(=O)(=O)NCc2ccccc2)[nH]n1,11,x,x,-6%,5%[46.1 µM]
CS(=O)(=O)Nc1cccc(NC(=O)c2ccc(-n3ccnc3)c3ccoc23)c1,-63*,x,x,-8%,x
Cc1ccc(CNC(=O)CCCN2C(=O)COc3ccc(C)cc32)cc1,-8,x,x,-17%,-14%[46.1 µM]
CCOc1ccc(CCNc2ncnc3onc(-c4ccc(Cl)cc4)c23)cc1OCC,-26,7.9µM*,x,u,u
COc1cccc(NC(=O)CSc2nc3ccc(NC(=O)c4ccco4)cc3s2)c1,-35,u,x,40µM*,-18%[46.1 µM]
O=C(CN1C(=O)COc2ccccc21)NCCCN1CCCC1,+,x,-10%,-16%,x
COc1ccc(NC(=O)COc2ccc(C)c(C)c2)cc1S(=O)(=O)N1CCCCC1,5,u,u,u,u
Cc1ccc(CCC(=O)Nc2ccc(Cl)cc2Cl)o1,-66*,x,x,25%,x
COc1ccc(-n2c(-c3ccco3)n[nH]c2=S)cc1,-2,21%,2%,18%,14%
CCCCCC(=O)N/N=C/c1ccc([N+](=O)[O-])o1,-23,u,u,-11%,u
COc1ccc(C(=O)Nc2ccccc2C(N)=O)cc1,127,25%,9%,28%,-1%
CC(Oc1ccc(Cl)cc1)c1ccnn1S(=O)(=O)c1ccc(Cl)cc1 (stereo unspecified),-20,-24%,u,u,-21%
Cc1ccc(-c2nc3ncccc3o2)cc1NC(=O)c1ccccc1Br,u,x,x,9%,-4%[46.1 µM]
Cc1[nH]c2ccccc2c1C(=O)CSc1ccccn1,-10,u,u,2%,24%[46.1 µM]
CCN(CC)CCn1c2ccccc2c2cnc(N)c(C#N)c21,-98*,11µM*,10µM*,-19%,u
CC1CCN(C(c2ccc(F)cc2)c2sc3nc(-c4ccco4)nn3c2O)CC1 (stereo unspecified),-17,x,x,12%,-22%[46.1 µM]
CC(=O)NCCNC(=O)CCCc1nnc2n(CC(C)C)c(=O)c3sccc3n12,u,x,x,7%,26%[46.1 µM]
CCOC(=O)c1[nH]c2c(c1Cc1ccccc1OC)C(=O)CC(c1ccccc1)C2 (stereo unspecified),-13,8%[46.1 µM],x,3%,-19%[46.1 µM]
S=c1[nH]nc(-c2ccco2)n1-c1ccc(Cl)cc1,-61*,13%[46.1 µM],13%,0%,0%[46.1 µM]
O=C(NC1CCN(C(=O)N2c3ccccc3Sc3ccccc32)CC1)c1ccccc1Cl,-37,16µM*,-10%,x,-15%
CC(C)CN(C(=O)CN1CC=C(c2ccccc2)CC1)c1c(N)n(CC(C)C)c(=O)[nH]c1=O,-39,-11%,3.5µM*,-5%,-1%[46.1 µM]
SMILES,HCMV antiviral,Marburg entry inh,HCV inhibitor,FMDV inh,LASV entry inh
CCOC(=O)N1CCN(C(=O)c2oc3ccc(S(=O)(=O)N4CCCCC4)cc3c2C)CC1,u,u,-21%,u,2%
O=c1[nH]c2ccccc2n1C1CCN(C(c2ccnc3ccccc23)c2nnnn2-c2ccc3c(c2)OCCO3)CC1 (stereo unspecified),-76*,x,x,-22%,x
CC(c1ccccc1)N1CCn2c(nc3cc(NC(=O)c4cccs4)ccc32)C1 (stereo unspecified),-73*,-30%,10µM*,x,-17%
Oc1ccc(/C=C/c2nc(-c3ccccc3O)n(-c3ccccc3)n2)cc1,-8,u,u,-1%,12µM*
COCCCNC(=O)c1csc([C@H]2C[C@H](O)[C@@H](CO)O2)n1,-100*,x,x,-5%,x
CCOC(=O)/C(=C\c1ccc([N+](=O)[O-])o1)NC(=O)c1ccccc1,x,2%,u,x,-12%
Cc1cccc(N2CCN(CC(O)COc3ccccc3)CC2)c1 (stereo unspecified),81,u,26%,-27%,-18%
CN1CCN(CC(O)COc2ccccc2)CC1 (stereo unspecified),-5,x,15%,3%,x
Cc1ccc(C(=O)NCc2ccc3c(c2)CCN3C(=O)c2ccc(C)cc2)cc1,-64*,x,x,-15%,-24%[46.1 µM]
O=C(OCc1cc(=O)n2nc(-c3cccs3)sc2n1)c1ccccc1Cl,11,x,x,1%,u
Cc1cc(C)c(O)c(-c2cc(C(=O)Nc3cccnc3)[nH]n2)c1,u,u,u,-21%,25%
COc1ccc(NC(=O)c2cc(-c3ccc(C)o3)nc3ccccc23)c(OC)c1,-19,x,10µM*,15%,x
O=C(NCc1ccco1)C1=COC2=NC(=O)N(Cc3ccccc3)CCN12,-8,x,x,x,x
COc1ccccc1N(CC(=O)NCc1ccccn1)S(C)(=O)=O,-66*,-1%,1%,x,3%
Cc1[nH]c2ccccc2c1C(=O)CNc1nccs1,26,15%,22µM*,-3%,15%
C[n+]1c(-c2ccccc2)sc2ccccc21,-22,x,-17%,-2%,x
O=S(=O)(N=C(NS(=O)(=O)c1ccc(Cl)cc1)c1ccccc1)c1ccc(Cl)cc1,-39,7%,30%,28%,-1%
CN1CCN(CC(O)COc2ccc(C34CC5CC(CC(C5)C3)C4)cc2)CC1 (stereo unspecified),u,u,10µM*,-9%,3%
COC(=O)c1ccccc1NC(=O)CNC(=O)c1ccc(OC)cc1,+,-11%[46.1 µM],0%,7%,-28%[46.1 µM]
COc1cccc(NC(=O)C2(C)CCN2Cc2ccc(OC)c3ccccc23)c1 (stereo unspecified),5,x,x,0%,x
CCOc1c(Cl)cc(CNCCc2c[nH]c3ccccc23)cc1OC,10,x,22µM*,-19%,x
CCC(=O)N1CCc2cc(S(=O)(=O)NCCC(=O)NCc3ccc(OC)cc3)ccc21,-3,6%[46.1 µM],x,-5%,20%[46.1 µM]
CN(C)C1(CNC(=O)c2ccc(NS(=O)(=O)c3ccc(Cl)c(Cl)c3)cc2)CCCCC1,-8,x,u,15%,x
Cc1nc2c(OCc3ccc(F)cc3)cccn2c1N(C)C(=O)CCC1CCCC1,24,x,x,u,x

# Screening results deposited in PubChem BioAssay by National Center for Advancing Translational Sciences (NCATS).
